Reference: paper PMC4336329 (PLoS ONE, 2015)
Screen size: about 310,000 compounds; about 14,000 (4.5%) showed an effect of 50% or more. The effect is printed as a negative number. The sample holds strong results, similar compounds and a random draw of the others, so the mix is not that of the screen.

What follows are compounds tested against human ether-à-go-go-related gene (hERG) potassium channel (human, UniProt Q12809) (assay: primary screen, population patch clamp on CHO cells stably expressing hERG; higher = less effect of the substance).
Sequence of human ether-à-go-go-related gene (hERG) potassium channel (Q12809 whole entry, looked up): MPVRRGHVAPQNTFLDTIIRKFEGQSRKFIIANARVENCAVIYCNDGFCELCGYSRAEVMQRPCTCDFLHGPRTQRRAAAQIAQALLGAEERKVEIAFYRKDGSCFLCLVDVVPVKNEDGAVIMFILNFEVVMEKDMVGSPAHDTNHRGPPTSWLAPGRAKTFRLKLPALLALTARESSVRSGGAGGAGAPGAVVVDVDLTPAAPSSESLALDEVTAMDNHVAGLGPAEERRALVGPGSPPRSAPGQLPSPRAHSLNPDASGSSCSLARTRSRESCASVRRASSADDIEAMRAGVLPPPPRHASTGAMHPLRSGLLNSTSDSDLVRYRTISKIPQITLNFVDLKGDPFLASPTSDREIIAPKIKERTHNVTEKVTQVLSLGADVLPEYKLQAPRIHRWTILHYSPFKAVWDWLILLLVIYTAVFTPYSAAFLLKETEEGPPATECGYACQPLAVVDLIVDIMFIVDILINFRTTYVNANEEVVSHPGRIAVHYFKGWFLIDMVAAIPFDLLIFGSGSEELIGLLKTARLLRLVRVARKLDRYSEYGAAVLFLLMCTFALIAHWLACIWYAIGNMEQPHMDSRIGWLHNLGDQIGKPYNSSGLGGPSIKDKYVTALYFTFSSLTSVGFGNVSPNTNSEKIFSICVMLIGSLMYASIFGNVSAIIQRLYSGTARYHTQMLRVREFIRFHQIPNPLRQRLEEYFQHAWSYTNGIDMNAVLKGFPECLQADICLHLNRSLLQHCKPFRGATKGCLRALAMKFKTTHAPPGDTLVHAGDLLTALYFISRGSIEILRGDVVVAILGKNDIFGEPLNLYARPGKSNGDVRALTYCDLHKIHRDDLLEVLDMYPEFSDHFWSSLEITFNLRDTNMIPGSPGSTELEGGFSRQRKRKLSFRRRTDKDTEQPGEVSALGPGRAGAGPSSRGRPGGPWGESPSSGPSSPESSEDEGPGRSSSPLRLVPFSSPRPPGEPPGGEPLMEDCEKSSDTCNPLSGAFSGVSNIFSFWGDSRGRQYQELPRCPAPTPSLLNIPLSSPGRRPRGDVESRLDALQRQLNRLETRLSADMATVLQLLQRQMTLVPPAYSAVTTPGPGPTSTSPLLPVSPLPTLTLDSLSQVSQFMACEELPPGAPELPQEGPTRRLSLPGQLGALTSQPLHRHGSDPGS
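Note: peak tail current of the secondary pulse compared with the same well before compound.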

SMILES | hERG current change (%, negative = inhibition) at 10uM
CCN(CC(=O)NC(C)C)C(=O)[C@@H](NC(=O)c1ccco1)C(C)C | 11.5%
CC1CCCCC1NC(=O)CSc1nc2ccccc2c(=O)n1Cc1ccco1 (stereo not drawn) | 13%
CC(C)Cc1nc2oc3c(=O)[nH]cnc3c2c2c1CCCC2 | -6.24%
CCC1(C(=O)OC)NC(c2ccco2)C2C(=O)N(c3ccc(F)cc3)C(=O)C21 (stereo not drawn) | 6.75%
O=C(O)CC1S/C(=N\N=C2\C(=O)Nc3ccccc32)N(c2ccc(O)cc2)C1=O (stereo not drawn) | -53.7%
CC(C)C(CCN1C(=O)CCC1=O)C1CCOC(C)(C)C1 (stereo not drawn) | 4.36%
Cn1c(=O)c2c(nc(CN3CCc4ccccc4C3)n2Cc2cccc(Cl)c2)n(C)c1=O | -53.9%
Nn1c(Cc2ccccc2F)nnc1SCCOc1ccc(Cl)cc1 | -14.1%
COc1ccc(C)cc1N(CC(=O)O)S(=O)(=O)c1ccc(C)cc1 | 17.1%
COc1ccc2[nH]c3c(c2c1)CCN1C(=O)N([C@@H](C)C(=O)NCc2ccccc2)C(=O)[C@]31C | 2.42%
COc1cc(CC(=O)OCC(=O)c2ccc3c(c2)OCCO3)cc(OC)c1OC | -58.6%
CCCCn1nnnc1NCc1cccnc1 | 8.93%
CC1CCN(C(=O)C(NS(=O)(=O)c2cccc3nsnc23)C(C)C)CC1 (stereo not drawn) | -5.48%
Cc1ccc(OCCOc2cccc3ccc(C)nc23)c([N+](=O)[O-])c1.O=C(O)C(=O)O | -10.7%
Cc1cc(C)c(S(=O)(=O)N2CCN(C(=O)C3CCCO3)CC2)c(C)c1 (stereo not drawn) | -17.1%
CCN(CC)CCNC(=O)C1c2ccccc2C(=O)N(C)C1c1cn(C)c2ccccc12 (stereo not drawn) | -19.5%
COc1ccc(CCNC(=O)c2cc(-c3ccncc3)nc3c(Cl)cccc23)cc1OC | -66.9%
CCCn1nc(C(=O)NC2CC2)c2ccccc2c1=O | -19.8%
CCN(CC)CCOCCOC(=O)C(CC)(CC)c1ccccc1 | -9.35%
CC(C)CSc1oc(-c2ccco2)nc1S(=O)(=O)c1ccccc1 | -19.7%
COc1ccc(C2SCC(=O)Nc3c2c(C)nn3-c2ccccc2)cc1 (stereo not drawn) | -7.35%
Cl.Nc1nc(N2CCN(C(=O)c3ccco3)CC2)nc2ccc(Br)cc12 | -59.5%
COC(=O)CSc1nnc2n1C(C)(C)Cc1ccccc1-2 | 3.46%
Cc1ccc(NS(=O)(=O)c2ccc(Cl)c(C(=O)Nc3ccccc3-c3nc4ccccc4[nH]3)c2)cc1C | 17.2%

SMILES | hERG current change (%, negative = inhibition) at 10uM
CC1(C)Cc2c(cnn2-c2ccc(F)cc2)C(NC(=O)CCN2CCCC2=O)C1 (stereo not drawn) | 5.01%
CCCCN1C[C@H](Cc2ccccc2)[C@@H](CC(=O)Nc2ccccc2)C1=O | -25.4%
CCOCCn1c(CN2CCCC(C)C2)nc2c1c(=O)n(C)c(=O)n2C (stereo not drawn) | 11.7%
O=C(Cc1ccccc1)N[C@H](c1ccccc1)P(=O)(O)CO | 8.47%
O=C1CSC(c2ccc(Cl)c(Cl)c2)N1c1nccs1 (stereo not drawn) | -1.93%
Cc1nn(CC(N)=O)c(=O)c2ccccc12 | 10.6%
Cc1ccc(C)c(Cn2c(CN(C)Cc3ccccc3)nc3c2c(=O)n(C)c(=O)n3C)c1 | -51.3%
CCOC(=O)C(=NCCCN(C)C)NNc1cc(C(F)(F)F)ccc1Cl | -18.5%
Cc1ccc(S(=O)(=O)NNC(=O)C2CCN(Cc3ccccc3)CC2)cc1 | -15.4%
COCCn1c(-c2ccc(F)cc2)nc2oc3cc(OC)ccc3c(=O)c2c1=O | -19.6%
CCOc1ccc(-c2cc(C)[n+](CCO)c(-c3ccc(OCC)cc3)c2)cc1.[O-][Cl+3]([O-])([O-])[O-] | -62.6%
C=CCNC(=S)/N=C/c1c(O)[nH]c(=O)[nH]c1=O | -52.8%
CNC(=O)/C(C#N)=C/c1c(N2CC(C)OC(C)C2)nc2ccccn2c1=O (stereo not drawn) | 1.43%
Cc1nc2cc3nc(C(F)(F)F)[nH]c3cc2[nH]1 | 0.0754%
Cc1ccc(S(=O)(=O)N2CCCCC2)cc1NC(=O)CSc1ncn[nH]1 | 12%
C[C@@H](C(=O)NCc1ccc(S(C)(=O)=O)cc1)[C@@H]1C[C@@]1(C)[C@@H](NC(=O)OCc1ccccc1)c1ccccc1 | -75.1%
c1ccc(-c2nnc(CSc3nnc(-c4ccncc4)n3Cc3ccco3)o2)cc1 | -29.8%
O=C(Nc1cccnc1)c1ccc(S(=O)(=O)N2CCCCCC2)cc1 | 5.14%
O=C(/C=C/c1ccccc1)Nc1cccnc1 | -26%
COc1cccc(CNc2ncnc3cc(OC)c(OC)cc23)c1 | -11.6%
CCn1c(SCC(=O)Nc2ncc(C(F)(F)F)cc2Cl)nnc1-c1ccccc1 | -12.6%
CN(C)CCNc1oc(COc2cccc(Cl)c2)nc1C#N | -16.1%
Cc1nn(Cc2ccc(C(=O)NC3CCCCC3)o2)c(C)c1Br | -34.6%
COc1ccc(S(=O)(=O)n2nc(OC(=O)c3cccs3)cc2N)cc1 | -3.07%
